Assay outcomes deposited in PubChem by several laboratories.
Only some compounds are listed: those with a hit (about 5% of all), similar ones and a draw of the others.
EBI2 antag: EBI2 (human) antagonism | EBI2 beta-arrestin recruitment, luminescence, 7a,25-OHC stimulated | 360,000 compounds, 0.81% hits | inhibition, % at 5 µM | AID 651636; in the data active = inhibition above about 38%;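 also: enzyme fragment complementation signal reports receptor beta-arrestin coupling in cells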
SENP8 block-1: blocks human SENP8 cleavage of Nedd8 substrate | Q96LD8 | recombinant SENP8, Nedd8 substrate fluorescence | inhibition, % at 20 µM | 360,000 compounds, 0.64% hits | AID 602440; in the data active = inhibition mostly above about 40%, no sharp cut-off; inactive = mostly below about 27%
SENP8 block-2: blocks the human protease SENP8; Q96LD8; purified SENP8, Z-RLRGG-aminoluciferin cleavage, luminescence; inhibition, % at 10 µM; 330,000 compounds, 1.2% hits; AID 2540; in the data active = inhibition above about 50%
SENP6 block: SENP6 protease inhibition | 330,000 compounds, 1.8% hits | AID 2599 | inhibition, % at 10 µM | Recombinant SENP6 catalytic domain, aminoluciferin luminescence | Q9GZR1;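 active = inhibition above about 50% at the single tested dose, limit read from the data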
Target sequence (Q9GZR1 628-1112 limits assumed): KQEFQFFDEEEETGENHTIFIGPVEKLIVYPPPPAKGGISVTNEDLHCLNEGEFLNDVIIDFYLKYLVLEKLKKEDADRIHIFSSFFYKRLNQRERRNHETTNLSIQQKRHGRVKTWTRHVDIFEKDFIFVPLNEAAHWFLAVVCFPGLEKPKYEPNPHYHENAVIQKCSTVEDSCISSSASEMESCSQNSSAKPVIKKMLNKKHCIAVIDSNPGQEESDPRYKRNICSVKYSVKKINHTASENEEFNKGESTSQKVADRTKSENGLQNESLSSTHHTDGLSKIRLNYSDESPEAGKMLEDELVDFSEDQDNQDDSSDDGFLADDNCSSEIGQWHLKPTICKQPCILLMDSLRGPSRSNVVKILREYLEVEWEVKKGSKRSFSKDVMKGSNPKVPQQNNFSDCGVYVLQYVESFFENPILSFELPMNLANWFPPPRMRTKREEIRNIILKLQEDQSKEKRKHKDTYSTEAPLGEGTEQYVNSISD
SENP7 inh: inhibitors of human SENP7 protease | Q9BQF6 | recombinant SENP7, Z-RLRGG-aminoluciferin luminescence, 40 min | inhibition, % at 5 µM | 330,000 compounds, 1.5% hits;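 active = inhibition above about 50% at the single test dose, limit read from the data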
AHR activator: activates the human aryl hydrocarbon receptor; P35869; AHR-responsive luciferase reporter cells, luminescence; activation, % at 5 µM; 320,000 compounds, 2.5% hits; AID 2796; in the data active = activation above about 47%
Hits are given with their value; . = inactive; / = no result shown.

SMILES	EBI2 antag	SENP8 block-1	SENP8 block-2	SENP6 block	SENP7 inh	AHR activator
COc1cccc(OCCCn2cc(/C=C3/C(=N)N4C=C(C)SC4=NC3=O)c3ccccc32)c1	.	.	.	.	.	51
O=C(N/N=C\c1cccs1)c1sccc1-n1cccc1	.	.	.	.	.	67
O=[N+]([O-])c1cc(C=Nc2ccc3ccccc3c2)ccc1Br	.	.	.	.	.	68
CC(C)CC(=O)NS(=O)(=O)c1ccc(N)cc1	.	.	.	.	.	.
Cc1ccc(-c2nc(C#N)c(NCCc3ccccn3)o2)cc1	.	.	.	.	.	73
CCOc1nc(C)ccc1-c1noc(-c2ccccc2OC)n1	.	.	.	.	.	50
Brc1ccc(C2Nc3cccc4cccc(c34)N2)cc1	.	.	/	/	/	/
O=C(Nc1nc2cc3c(cc2s1)OCO3)C1CCCCC1	.	.	.	.	.	.
CC(=O)Nc1ccc(-c2csc(N/N=C\c3ccncc3)n2)cc1	.	.	.	.	.	61
COc1ccc(-c2cc(C(=O)Nc3ccc(C(N)=O)cc3)c3ccccc3n2)cc1OC	.	.	.	.	.	52
CCn1cc(CCC(=O)NCCN2CCOCC2)c2ccccc21	.	.	.	.	.	.
COc1ccc(NC(=O)CSc2nnc(-c3ccccn3)n2N)cc1Cl	.	.	.	.	.	73
CN(C)CCNC=C(C(=O)Nc1ccc(Cl)cc1Cl)C(=O)Nc1ccc(Cl)cc1Cl	.	.	.	.	.	.
O=C1CCc2ccc(NC(=O)C3CC3)cc2N1	.	.	.	.	.	.
COc1cc(/C=N/NC(=O)c2cc(-c3ccccc3)sc2N)cc(OC)c1OC	/	/	.	.	.	49
COc1ccc(C2=NCCn3nc4ccccc4c32)cc1	.	.	.	.	.	54.2
Cc1ccc(NC(=O)CC2SC(=Nc3ccc(O)cc3)NC2=O)cc1 (stereo unspecified)	.	.	.	.	.	.
Cc1ccc(C)c2[nH]c(=O)c(C(c3nnnn3Cc3ccccc3)N3CCc4ccccc4C3)cc12 (stereo unspecified)	.	.	.	66	.	.
COC(=O)CNC(c1ccccc1)c1cc(Br)ccc1NS(=O)(=O)c1ccc(C)cc1 (stereo unspecified)	.	.	.	.	.	.
Nc1cnc(Nc2ccc(Br)cc2)nc1N	.	.	.	.	.	.
O=C1C(Nc2ccccc2)=C(NS(=O)(=O)c2ccccc2)C(=O)c2ccccc21	.	.	.	.	.	57
CCCCC(=O)Nc1nc(C)c(-c2csc(Nc3cc(Cl)ccc3OC)n2)s1	.	.	.	.	.	70.3
COc1c(C(=O)Nc2ccc(Br)cn2)ccc2ccccc12	.	.	.	.	.	.
CC(=O)N1/C(=C/c2ccc(N(C)C)cc2)C(=O)c2ccccc21	.	.	/	/	/	/
C[C@@H]1CN([C@@H](C)CO)C(=O)CCCn2nncc2CO[C@@H]1CN(C)S(=O)(=O)c1ccccc1	.	.	/	/	/	/
SMILES	EBI2 antag	SENP8 block-1	SENP8 block-2	SENP6 block	SENP7 inh	AHR activator
CCCSc1nnc2nc3c(nn12)c1ccccc1n3C	.	.	.	.	.	49.9
O=C(O)CSc1nnc2n(-c3ccccc3)c(=O)c3ccccc3n12	.	.	.	.	.	.
CCCn1c(=O)c2c(nc3n2CCCN3CCc2ccccc2)n(C)c1=O	.	.	.	.	.	.
Clc1ccc(Nc2nc3cccnc3s2)cc1	.	.	.	.	.	53
CC1(C(=O)NCc2ccccc2)CSCC(=O)N1C1CCN(Cc2ccccc2)CC1 (stereo unspecified)	.	.	/	/	/	/
N/C(=N/OC(=O)c1ccccc1Cl)c1ncc([N+](=O)[O-])s1	.	.	.	.	.	54
O=c1cc(-c2ccccc2)nc2n1Cc1ccccc1-2	.	.	.	.	.	111
Cc1noc(C)c1C(=O)Nc1sc(C)c(-c2ccccc2)c1C#N	.	.	.	.	.	.
COc1cc2ccccc2cc1C(=O)Nc1ccc(Br)cn1	47.5	.	.	.	.	/
O=C1OC(c2ccc(Br)cc2)=N/C1=C\N1CCCCC1	.	.	.	.	.	63
COCCn1c(C)cc(C(=O)COC(=O)Cc2n[nH]c(=O)c3ccccc23)c1C	.	.	.	.	.	/
COc1cc(C(=O)CSc2nccn2C)cc(OC)c1OC	.	.	.	.	.	47
Cc1ncsc1CCC(=O)N1CCCC(Nc2ccc(F)c(F)c2)C1 (stereo unspecified)	.	.	.	.	.	.
c1ccc(-c2noc(-c3ccccc3-c3ccccc3)n2)cc1	.	.	.	.	.	62
O=C(c1cc2cc(F)ccc2[nH]1)N1CCCC(Nc2ccc(F)cc2)C1 (stereo unspecified)	.	.	.	.	.	63
COc1ccccc1N1CCN(c2ncnc3c2oc2ccccc23)CC1	.	.	.	.	.	.
C/C(=N\Nc1nncc2ccccc12)c1ccc(C(C)(C)C)cc1	.	.	.	.	.	.
NC(=O)C1CCN(C2=C(NS(=O)(=O)c3ccc(Br)cc3)C(=O)c3ccccc3C2=O)CC1	.	41	.	.	.	.
O=C(NNc1c2ccccc2nc2ccccc12)c1ccccc1O	.	.	.	.	.	128.6
C/C(=N\Nc1ccc(Cl)c(C(=O)O)c1)c1ccccn1	.	.	.	.	.	.
Cc1ccnc(Nc2nc(-c3ccc(O)cc3)cs2)c1	.	.	.	.	.	.
CCc1c(C(=O)Nc2ccc(OC)cc2)[nH]c(C)c1C(C)=O	.	.	.	.	.	.
O=C(NC1CCCC1)C1c2ccccc2OCC(=O)N1Cc1cccnc1 (stereo unspecified)	.	.	/	/	/	/
CC1Cc2ccccc2N1C(=O)CN1C(=O)NC(C)(CCc2ccccc2)C1=O (stereo unspecified)	.	.	.	.	.	.
O=C(N/N=C/c1cn(-c2ccccc2)nc1-c1cc2ccccc2o1)c1ccncc1	.	.	.	.	.	68.3
SMILES	EBI2 antag	SENP8 block-1	SENP8 block-2	SENP6 block	SENP7 inh	AHR activator
Cc1ccccc1-n1c(SCc2ccccn2)nc2n[nH]c(C)c2c1=N	.	.	.	.	.	66.1
N#Cc1c(Cl)c(Cl)c2nnc(-c3ccc(Br)cc3)n2c1Cl	/	/	.	.	.	55
N#Cc1ccccc1NC(=O)CN1C(=O)NC(Cc2c[nH]c3ccccc23)C1=O (stereo unspecified)	.	.	.	.	.	78.1
CC1=NN(c2nc3ccccc3[nH]2)C(=O)C1Cc1ccccc1 (stereo unspecified)	.	.	.	.	.	.
CC(/C=C/c1ccc(OCc2ccccc2)cc1)=N\O	.	.	.	.	70	.
CCCNC(=O)C1(C)CCCN(C(=O)c2cc(C)nn2C(C)(C)C)C1 (stereo unspecified)	.	.	/	/	/	/
COc1cc(C(=O)Nc2cc(C)ccn2)cc(OC)c1OC	.	.	.	.	.	56.1
Cc1cc(C)n2c(Br)c(CSc3nc4ccccc4s3)nc2n1	.	.	.	.	.	.
COc1ccc(Nc2nccc3c2nnn3C)cc1	.	.	.	.	.	62
CCOc1cc(N2CCOCC2)c(OCC)cc1NC(=O)COC(=O)c1ccccc1OC(F)F	.	.	.	.	.	/
